# Assay results taken from PMC12136788.
# Changes are numbered by the printed parent chain. Whole data set: some 5,800 sequences, median “enrichment r” near 0.54, cut for the highest 2% near 16. This is one part of a sample in which the highest values are shown more often than they occur.
# B1: ENSG00000070961:be:win_601|CDS|ENSG00000070961|bound_else_gene|NA|bound_elsewhere_windowed (ssRNA)
# RNA: GGGAGUUCUACAGUCCGACGAUCCAGGUCAUUCAGAUACCUGUAGCUGACAUUACUGUUGGAGAUAUUGCUCAAGUGAAAUAUGGUGAUCUUCUUCCAGCUGACGGCAUACUUAUUCAAGGCAACGAUCUUAAAAUUGAUGAACAACAGAGGAUUGAGCAUCA
# B2: chr11:10770493:10770605:+|CDS|ENSG00000198730|unk|FALSE|unique (ssRNA)
# RNA: GGGAGUUCUACAGUCCGACGAUCACAUGUGGCACCCAGUGAUACAGUUCUUAUGUUUAAUGUGGCCUUGGUCCUGCAAAGAUUAGCUACCUCUGUCCUGAAAGAUGAAAAAAGUAAUCUGAAGGAAGUACUUAAUGCUGUGAACAACAGAGGAUUGAGCAUCA
# B3: chr1:51919672:51919773:-|3pUTR|ENSG00000169213|unk|FALSE|unique (ssRNA)
# RNA: GGGAGUUCUACAGUCCGACGAUCUAUUCUUUGCCUGCCCCUGGGGUUCUCUGCAGAUGGUCCCAGUAAUAGAUACUCAGCACUAGACUAACAUAACAGGUCACUACACGGGUGCAGAAUCACUUUACAAAAGAAGACUCUGUUCAACAGAGGAUUGAGCAUCA
# B4: ENSG00000107863:be:win_5751|CDS|ENSG00000107863|bound_else_gene|NA|bound_elsewhere_windowed (ssRNA)
# RNA: GGGAGUUCUACAGUCCGACGAUCACCUGACCAAAUAAACGGAGAAAGCUUCCAGAACGUGAGCAAAAAUGCUAGUUCUGCAGCGAAUGCCCAACCUCAUAAACUGUCUGAAACCCCAGGCAGUAAAGCAGAGUUUCAUCCCUGCAACAGAGGAUUGAGCAUCA
# B5: chr1:113685846:113685948:+|3pUTR|ENSG00000081026|unk|FALSE|unique (ssRNA)
# RNA: GGGAGUUCUACAGUCCGACGAUCUAUAUACACUUGAGGUUCUGAUUAGAGAAAGAUCUGUAAAUUGCUCAUUAUUUUUUAUAUAGAUAUUUAAAAAAAACAGUUUAUGGCCUGCAUUUCUUUUACUGUCACAUUGGUUUAAUGCAACAGAGGAUUGAGCAUCA
# B6: chr21:14485227:14485911:-|three_prime_utr|ENSG00000155307|control|control|control (ssRNA)
# RNA: GGGAGUUCUACAGUCCGACGAUCCCCAACUAUAUAUCUACAGAUGCAUUCCAUUUUAACUCUUCUUGAGCUAAAACGUCAAAUAGGAGAGGAAGAUAAGAUAAAUAUUUGUAAAUAAAACCUAAAGUUUAAAUGUUUUAAUCUCAACAGAGGAUUGAGCAUCA
# B7: chr2:158176520:158176661:-|CDS|ENSG00000153237|control|control|control (ssRNA)
# RNA: GGGAGUUCUACAGUCCGACGAUCGCUGUUGUUGCUCAAUUUGAUCCUGUUAGAAUGAUGUCAGAUACAAUGGCAUCAAAAGCUAGAAUGGGCAUUGAAAUUGAAGAAGAAUUUAUUCUUCAAAAGCCACUCUUCACAUUGAAUCAACAGAGGAUUGAGCAUCA
# B8: chr2:151248206:151248307:-|3pUTR|ENSG00000184898|msi1|FALSE|unique (ssRNA)
# RNA: GGGAGUUCUACAGUCCGACGAUCUUUUUUUAAAGCAAAGAUUAAAUUCCCAUGUAAAACCUUCCUCCCUAUACAAAAAAGAAUAGCAGCAUUUUUAUCUUCAAUGACAAAGAAUUGAGUCCAAGAAAAUACUGUAUAAACCUUCAACAGAGGAUUGAGCAUCA
# B9: chr14:55048714:55048815:+|3pUTR|ENSG00000180008|msi1|FALSE|bound_elsewhere (ssRNA)
# RNA: GGGAGUUCUACAGUCCGACGAUCUUUCUAAUUUUGAACAGAUGACUCAGUCCUAAAUCUUUGCCUUUAUUUCCUAUAAAAUGUAGGUGAUACUUGUAACUCGACUUCCUGGAGUUAAUUCUUCAGCAAGAGGUGACCCUGGGACAACAGAGGAUUGAGCAUCA
# B10: chr9:72354534:72354635:-|3pUTR|ENSG00000107372|msi1|total|mutant (ssRNA)
# RNA: GGGAGUUCUACAGUCCGACGAUCGUCCCCGUUUUUACUUUUAUUCUUAAAGCAUUCAGUUUUGCUUUCAAUUUUAUGUACCUCCGUUCUGAGUCCGACCUGCAGAUGUGUACAGACCGUUCAUAUUUAUGUAUUGCACAUAAUCAACAGAGGAUUGAGCAUCA
# B11: chr10:95311796:95311897:-|3pUTR|ENSG00000095637|unk|FALSE|unique (ssRNA)
# RNA: GGGAGUUCUACAGUCCGACGAUCCAGACAUAGAUUUUUCUGUUCAUUUAUUUUUCUUCAUUGCAGUGGAUUGAUUUGAUAAAUAGAUGUGUUGAAUUACUACAUUUGCUGUACAUAUUAUUUAAUAAACUUUAUUCAGAAUUGCAACAGAGGAUUGAGCAUCA
# B12: chr9:72354534:72354635:-|3pUTR|ENSG00000107372|msi1|FALSE|unique (ssRNA)
# RNA: B10 RNA with C28U, C29A, C83U, C84A, C94U, C95A, C116U, C117A
# B13: ENSG00000070961:be:win_5651|3pUTR|ENSG00000070961|bound_else_gene|NA|bound_elsewhere_windowed (ssRNA)
# RNA: GGGAGUUCUACAGUCCGACGAUCGUUUCUAGUCUUGGUUUUGCCAUUAAUGUGCUGCAUGAUCUUGGGAAAAUCAUUUACCCUAAAUAAGGGUGGUGGACUAUCUUGAAGAACCCUUUCAACUCUAAAAAUUGACCCUAUCAACAACAGAGGAUUGAGCAUCA
# B14: chr19:14119889:14120036:-|3pUTR|ENSG00000105011|msi1|FALSE|unique (ssRNA)
# RNA: GGGAGUUCUACAGUCCGACGAUCAGCAGACCCACUCCAGCUUUCUGGUGUCACAGGCGGGAAUGUUAGUUAGUAGGUAGACUUAGAUCCCAUUUCUGUCCUGCUCCCAGGAAGAUUCUUAGGUCCUCUUCAAUCCAGCAGCCCCAACAGAGGAUUGAGCAUCA
# B15: chr2:1633339:1633490:-|3pUTR|ENSG00000130508|msi1|total|mutant (ssRNA)
# RNA: GGGAGUUCUACAGUCCGACGAUCUUCAUAAGCCACAUUCCGAAACAGGUUUGCUUUCAGCUGUCACUUGCACACAUACUGCCCCGUUGUGAACCAAAUGUGAAAAAACCUCCUUCAUCCCAUUGUGUAUCUGAUACCUGCCGACAACAGAGGAUUGAGCAUCA
# B16: ENSG00000198589:be:win_3651|CDS|ENSG00000198589|bound_else_gene|NA|bound_elsewhere_windowed (ssRNA)
# RNA: GGGAGUUCUACAGUCCGACGAUCCCUCACUAGAGAAACCAAAUUAAUUAAUGAUUGUCAUGGUAGUGUCUCUGAGGCUUCUUCUGAGCAAAAGAUUGCGAAGUUGGAUGUUUCCAAUGUUGCUACAGAUACUGAGAGGCUGGACAACAGAGGAUUGAGCAUCA
# B17: ENSG00000113300:stop:overlap|stop_codon|ENSG00000113300|stop_codon|NA|stop_codon (ssRNA)
# RNA: GGGAGUUCUACAGUCCGACGAUCUGGAGCUCUUACUGCCUUUCCUGCCCCAAGUCAACGGCAUCCACCUUCCUGGCAGGAGGUAGUCAAGCACCUUCAGAGGACAGCCUUGAUUCACUUGUAAACUUGUGAAAAUCUGAACAUCAACAGAGGAUUGAGCAUCA
# B18: ENSG00000165672:stop:overlap|stop_codon|ENSG00000165672|stop_codon|NA|stop_codon (ssRNA)
# RNA: GGGAGUUCUACAGUCCGACGAUCCUCCUACGAUCAAGCCAAGUCCAGCUGCUUCCAAAGAGUACUUUCAGAAGGUAAAUCAGUAGAUCACCCAUGUGUAUCUGCACCUUCUCAACUGAGAGAAGAACCACAGUUGAAACCUGCCAACAGAGGAUUGAGCAUCA
# B19: chr17:18209558:18209659:+|3pUTR|ENSG00000091542|msi1|FALSE|unique (ssRNA)
# RNA: GGGAGUUCUACAGUCCGACGAUCGGUAGCUUCUAUCCACUCAGAUCCUGGAAGGCAGCAAGGUUUUGUGGAUCUAGAUUCAUUAGGAAUGUCUUCUUGUCAGCCAGGCCAGGACCCGGGCUUGCCAAGAGCAGAGGCCCUCCCCAACAGAGGAUUGAGCAUCA
# B20: ENSG00000147536:stop:overlap|stop_codon|ENSG00000147536|stop_codon|NA|stop_codon (ssRNA)
# RNA: GGGAGUUCUACAGUCCGACGAUCUCCGCUACGUCCUCAGCAGCUACUUGCGGUGUCGCCUCAUGAAGUUCCCAAACCAGAUCUAGAUUCUUACGUGUUUCUGAGAGUGAGAGAACGACAAGAAAACAUACUGGUAGAACCAGACAACAGAGGAUUGAGCAUCA
# B21: chr19:14119889:14120036:-|3pUTR|ENSG00000105011|msi1|total|mutant (ssRNA)
# RNA: GGGAGUUCUACAGUCCGACGAUCAGCAGACCCACUCCAGCUUUCUGGUGUCACAGGCGGGAAUGUCCGUCCGCCGGCCGACUCCGAUCCCAUUUCUGUCCUGCUCCCAGGAAGAUUCUCCGGUCCUCUUCAAUCCAGCAGCCCCAACAGAGGAUUGAGCAUCA
# B22: chr1:17068045:17068226:-|3pUTR|ENSG00000117115|msi1|FALSE|unique (ssRNA)
# RNA: GGGAGUUCUACAGUCCGACGAUCCUCCUUCCACUGCCUUGACUUUCUUCCUUUUUAUUCCUGGUGCCAUCUGUCCAGGCAGCUAGACAAGAACUUGUUCGCCAGCAGCCAGAUUCAGGCCUUCCCAGGGGCAUAAUAAGUGACCAACAGAGGAUUGAGCAUCA
# B23: chr20:50583650:50583751:+|3pUTR|ENSG00000196396|msi1|FALSE|unique (ssRNA)
# RNA: GGGAGUUCUACAGUCCGACGAUCUUCCUAAGCCUGUUGCUGAAGUCAUUGUCGCUCAGCAAUAGGGUGCAGUUUUCCAGGAAUAGGCAUUUGCCUAAUUCCUGGCAUGACACUCUAGUGACUUCCUGGUGAGGCCCAGCCUGUCAACAGAGGAUUGAGCAUCA
# B24: chr8:17644361:17644462:-|3pUTR|ENSG00000129422|msi1|FALSE|bound_elsewhere (ssRNA)
# RNA: GGGAGUUCUACAGUCCGACGAUCCAACAUUGUGAUGUCAGUAUUUACUAAUCUACAUUCAGUGGCUGUACAAAUAACAGCUGUAGUAAGAAGAGAUUCAGGAUGCUAGAGGUGAAUAUUUGGGUCAUUUACAUGUACACUACACAACAGAGGAUUGAGCAUCA
# B25: chr15:44665791:44665971:-|CDS|ENSG00000229474|control|control|control (ssRNA)
# RNA: GGGAGUUCUACAGUCCGACGAUCGAUCUGUUUGUUCUGGAAUACGUGUAUGUGGGAAGUUGAAUCAUCAGACACUAGCUACAUAGACUAUGUUUACAGGGAUCCAGAGAGUCUGAAGACAUUUCUUAUGCCUUUAUAUAUUGGCAACAGAGGAUUGAGCAUCA
# B26: chr4:75800632:75800752:+|CDS|ENSG00000138768|unk|total|mutant (ssRNA)
# RNA: GGGAGUUCUACAGUCCGACGAUCAAACAACUGAUUGAGAAGAGGAUUGGCAAAGAGAAUUUCACCGAGAAACCCGGAUUUAUCCGCAAACAUGAGUUGUAUUCCAGAGCAUCUCAGAAACCCCAGCCAAACUUUCCCAGUCCACAACAGAGGAUUGAGCAUCA
# B27: chr3:45095346:45095568:-|CDS|ENSG00000163814|control|control|control (ssRNA)
# RNA: GGGAGUUCUACAGUCCGACGAUCAAACAGAGCCGCAAGUUUGUCCCUGGCUGUUUCGUGUGUCUAGAAUCUCGGACCUGCAGUAGCAACCUCACCCUGACAUCUGGCUCCAAACACAAAAUCUCCUUCCUUUGUGAUGAUCUGCAACAGAGGAUUGAGCAUCA
# B28: chr1:17407970:17408071:-|3pUTR|ENSG00000179051|msi1|total|mutant (ssRNA)
# RNA: GGGAGUUCUACAGUCCGACGAUCGGGUACCGUUCUGCUGACCCAGCUCCCUUCCGUCACGUUUGCUUGGCUCUGGUACCAAACCGUUGGGAUUACCGAAGAGUCCCCUUCCUUGCGUGUCAGCACGGAUGCUGUGACUGCCACCAACAGAGGAUUGAGCAUCA
# B29: chr9:19276226:19276327:+|CDS|ENSG00000137145|unk|total|mutant (ssRNA)
# RNA: GGGAGUUCUACAGUCCGACGAUCCUUUGUCGCCGCUGGUCUCACUGACACAUCUACUCUUUUGGAUCAAGAAAUAAAUCGUUCCGAUACUAAGUCAACUGGACCUAAAGCUCCAAUUACAGACAUUGCCAUUAUUAUCAAAUCCAACAGAGGAUUGAGCAUCA
# Molecular target: MSI1 full-length (mouse, UniProt Q61474 1-362)
# Experiment: nsRBNS (natural sequence RNA bind-n-seq); RBNS binding buffer (assumed for nsRBNS): 25 mM Tris pH 7.5, 150 mM KCl, 3 mM MgCl2, 0.01% Triton X-100, 500 ug/ml BSA, 20 U/ml SUPERase-In, 4 C; UNK is unkempt and MSI1 is Musashi-1; names of the RNAs are library labels; protein concentration not given here; high values mean tight binding
# Sequence of MSI1 full-length (Q61474 whole entry): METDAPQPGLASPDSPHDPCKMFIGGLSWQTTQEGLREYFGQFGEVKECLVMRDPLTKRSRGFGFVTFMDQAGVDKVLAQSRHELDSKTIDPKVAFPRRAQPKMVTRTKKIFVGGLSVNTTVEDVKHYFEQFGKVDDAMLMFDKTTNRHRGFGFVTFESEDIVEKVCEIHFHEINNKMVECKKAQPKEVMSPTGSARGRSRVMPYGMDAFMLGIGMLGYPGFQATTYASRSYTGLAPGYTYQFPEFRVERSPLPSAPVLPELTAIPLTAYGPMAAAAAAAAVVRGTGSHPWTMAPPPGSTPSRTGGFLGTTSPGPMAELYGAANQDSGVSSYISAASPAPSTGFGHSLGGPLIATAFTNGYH
row,Binder,binding signal [enrichment R]
1,B1,0.234
2,B2,0.659
3,B3,0.896
4,B4,0.256
5,B5,13.4
6,B6,1.2
7,B7,0.406
8,B8,0.494
9,B9,0.258
10,B10,1.52
11,B11,2.8
12,B12,42.6
13,B13,0.357
14,B14,38.2
15,B15,0.388
16,B16,0.605
17,B17,38.7
18,B18,0.684
19,B19,1.93
20,B20,26.3
21,B21,0.641
22,B22,0.526
23,B23,0.237
24,B24,0.442
25,B25,0.282
26,B26,0.541
27,B27,0.476
28,B28,0.479
29,B29,0.315
